Laboratory results as given in PubChem BioAssay AID430 (Sanford-Burnham Center for Chemical Genomics, 2006).
The campaign covered roughly 63,000 compounds. About 1,100 (1.7%) were called active. Shown is part of a subset that was picked to be rich in actives. Entries with a potency or affinity are not part of this list. Values without a mark were called inactive. Cut-off read from the data, not from the text of the source: active = cytotoxicity above about 50%; inactive = the rest.

Experiment: HPDE-C7 pancreatic duct cell viability loss – fluorescence, HTS (AID 430);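 note: cells exposed to compound for 48 hours before viability readout; 0% = vehicle and 100% = reference cytotoxic drug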
Details: HPDE-C7 pancreatic duct cells viability, at 10 µM, hits give high values
CCOc1c(OC)cccc1C1CC(=O)Nc2cc3c(cc21)OCCO3 (stereo not drawn) gave a cytotoxicity of 13.7%. Compound COC(=O)c1c(NC(C)=O)sc2c1CCCC2 has a cytotoxicity of -2%. With COc1ccc(OC)c(C(c2nnnn2CC2CCCO2)N2CCN(C3CCCC3)CC2)c1 (stereo not drawn) the cytotoxicity was -10.4%. CC(C)(C)c1cc(CN2CCN(CCO)CC2)cc(C(C)(C)C)c1O showed a cytotoxicity of -9.7%. With COC(=O)CNC(=O)COC(=O)C(Cc1ccccc1)NC(=O)c1ccco1 (stereo not drawn) the cytotoxicity was 6%. CCC(NC(C)C)C(O)c1ccc(O)c(O)c1 (stereo not drawn) gave a cytotoxicity of 15.3%. Compound CCn1c(NC2CCCCC2)nc2ccccc21 has a cytotoxicity of 7.5%. For CCS(=O)(=O)Nc1ccc(Cc2ccncc2)cc1, the cytotoxicity was -12.1%. With O=C(O)c1ccc(COc2ccc(CO)cc2Cl)cc1 the cytotoxicity was -12.9%. For O=C(CCN1c2ccccc2Sc2ccccc21)OCc1nnc(-c2ccccc2)o1, the cytotoxicity was 5.5%. Compound O=C1CC(C(F)(F)C(F)(F)C(F)(F)C(F)F)=Nc2ccccc2N1 has a cytotoxicity of -21.9%. Work on COC(=O)CN1C(=O)CC(C)(C)S(=O)c2ccccc21 (stereo not drawn) yielded a cytotoxicity of -9.1%. COc1ccc(CCNC(=O)CSc2nnnn2Cc2ccc3c(c2)OCO3)cc1OC gave a cytotoxicity of -16.4%. In the case of CC(=O)c1sc(NC(=O)C2(F)C(F)(F)C(F)(F)C(F)(F)C(F)(F)C2(F)F)nc1C, the cytotoxicity is reported as 52.4% (active). Compound Cc1nnc(SCCn2c(N3CCN(C)CC3)nc3c2c(=O)n(C)c(=O)n3C)s1 has a cytotoxicity of -5.2%. CC(C)(C)c1ccc(Cn2nnc3c(=O)[nH]c(C4CCN(C(=O)Cc5cccs5)CC4)nc32)cc1 gave a cytotoxicity of 0.2%. Work on C=CCn1c(=O)c(C(=O)Nc2nnc(C)s2)c(O)c2ccccc21 yielded a cytotoxicity of 7.8%. ONC(=Nc1ccccc1)C(=Nc1ccccc1)NO gave a cytotoxicity of 0.4%. Work on CCOc1ccc(-c2nnn(CC(=O)Nc3ccccc3OC)n2)cc1OCC yielded a cytotoxicity of -3.5%. For CC1(C)Cc2c(c(N3CCOCC3)nc3sc(C(=O)N4CCCCC4)c(N)c23)CO1, the cytotoxicity was -5.3%. In the case of COc1cccc(NC(=O)c2ccccc2-c2nc(-c3cccc(C)c3)no2)c1, the cytotoxicity is reported as 24.8%. Work on COc1ccc(C2CC(c3ccccc3)Nc3nc(NC(=O)c4cccs4)nn32)cc1 (stereo not drawn) yielded a cytotoxicity of -3.4%. O=C(CCCC(=O)N(CC(=O)NC1CCCC1)C1CCCC1)Nc1ccccn1 gave a cytotoxicity of -20.8%. Work on COc1ccc(CNc2nc3nc(C)cc(C)n3n2)cc1OC yielded a cytotoxicity of 2.5%. With COCc1cc(C)nc(SCC(=O)NCc2ccco2)c1C#N the cytotoxicity was 1.9%. COC(=O)c1c(N)sc(C(C)=O)c1C gave a cytotoxicity of -7.8%. With Cc1ccccc1OCc1nc(-c2ccc(-n3cccc3)cc2)no1 the cytotoxicity was 62.3% (active). For Cc1c(C(=O)OCCOC(C)C)[nH]c2c1C(=O)CC(c1ccco1)C2 (stereo not drawn), the cytotoxicity was 59.9% (active). Compound Cc1cc(C)c2[nH]c(=O)c(CN(Cc3ccc4c(c3)OCO4)Cc3nnnn3C3CCCC3)cc2c1 has a cytotoxicity of 14.9%. With COC(=O)Cc1cc(=O)[nH]c(Nc2nc3ccccc3o2)n1 the cytotoxicity was 7.2%. With Cc1nn2c(N3CCN(C(=O)c4ccco4)CC3)cc(C(C)(C)C)nc2c1-c1ccccc1 the cytotoxicity was 75.8% (active). For O=C(O)c1oc2ccc(Br)cc2c1-n1cccc1, the cytotoxicity was 57.8% (active). CCOC(=O)C1CCCN(C(=O)c2cn(CC)c3ccc(S(=O)(=O)N4CCCC4)cc3c2=O)C1 (stereo not drawn) gave a cytotoxicity of -6.2%. COc1ccc(-c2[nH]ncc2-c2ccc(Cl)cc2)c(O)c1 showed a cytotoxicity of 41.2%. For CC(C)Cc1nc(N2CCOCC2)c(C#N)c2c1CCC2, the cytotoxicity was 74.1% (active). Work on CCCOC(=O)Nc1nc2ccccc2o1 yielded a cytotoxicity of -8.2%. Compound CCCC(=O)NCCCc1nc2ccccc2n1CC has a cytotoxicity of -20.4%. With Oc1c(CN2CCc3ccccc3C2)cc(Cl)c2cccnc12 the cytotoxicity was 7.8%. CC1=CC(C)(C)Nc2ccc(C)cc21 showed a cytotoxicity of -10.9%. COc1cc(C2=NOC(C(=O)Nc3ccc(C)cc3)C2)cc(OC)c1OC (stereo not drawn) gave a cytotoxicity of -9.2%. Work on COc1ccc(C2(O)CCN(Cc3nnnn3Cc3ccc(C)cc3)CC2)cc1 yielded a cytotoxicity of -4.4%. CSc1nc(NCc2ccco2)c2c3c(sc2n1)CN(C)CC3 gave a cytotoxicity of -21.3%. Work on COc1ccc(C(=O)O)cc1F yielded a cytotoxicity of -2.5%. Work on Cc1ccc(N2CCN(CCc3nc4cc(NS(C)(=O)=O)ccc4n3C)CC2)cc1 yielded a cytotoxicity of -22.1%. In the case of CCNC(=O)c1cc2c(=O)n3cccc(C)c3nc2n(CCc2ccccc2)c1=N, the cytotoxicity is reported as 61.3% (active). Compound CCOC(=O)C1CCN(Cc2ccc(OC)c(C)c2OC)CC1 has a cytotoxicity of 2.2%. Compound CCSc1ncnc2c(C#N)c3n(c12)CCCCC3 has a cytotoxicity of -13.6%. With COc1ccc(N2CCN(C(=O)CCN3C(=O)c4ccccc4S3(=O)=O)CC2)cc1 the cytotoxicity was -0.5%. Nc1nnc(SCc2ccc(F)cc2)s1 showed a cytotoxicity of -16.7%. With CCC(C)Nc1nc(-c2cccc(OC)c2O)nc2ccccc12 (stereo not drawn) the cytotoxicity was 107% (active). Work on N#Cc1c(/N=C/N2CCCC2)oc(-c2ccccc2)c1-c1ccccc1 yielded a cytotoxicity of 13.1%. In the case of COc1ccc(OC)c(NS(=O)(=O)c2ccc3c(c2)CCC(=O)N3)c1, the cytotoxicity is reported as 3.3%. For Cc1nn(CC(=O)NCc2ccccc2)c(=O)c2ccccc12, the cytotoxicity was -4.9%. For O=C(Nc1cccc(NC(=O)c2ccc(-c3cccc(Br)c3)o2)c1)c1ccco1, the cytotoxicity was 63% (active). With Cc1ccc2nc3sc(C(=O)N4CCOCC4)c(N)c3cc2c1 the cytotoxicity was 2.9%. In the case of CS(=O)(=O)Nc1ccccc1C(=O)Nc1cccc(Cl)c1, the cytotoxicity is reported as 5.3%. Work on CCN1CCc2c(C#N)c(N3CCCCC3)nc(NCc3ccccc3)c2C1 yielded a cytotoxicity of 30.7%. For CCOC(=O)N1CCN(C(=O)c2ccc3c(c2)sc2nc(-c4ccccc4)cn23)CC1, the cytotoxicity was 2.8%. For Cc1cc(N2C(=O)C(=O)/C(=C(/O)c3ccccc3)C2c2cccc(Br)c2)no1 (stereo not drawn), the cytotoxicity was 3.2%. Cc1nc(N2CCN(c3ccccc3)CC2)[nH]c(=O)c1Cc1cccc2ccccc12 showed a cytotoxicity of 7.5%. With c1ccc(-c2cc(-c3nc(-c4ccccn4)no3)c3ccccc3n2)cc1 the cytotoxicity was 70.4% (active). Compound CCOc1cccc(-c2nnc3sc(-c4ccco4)nn23)c1 has a cytotoxicity of 21.5%. With COc1ccc(-c2cc(-c3ccccc3O)[nH]n2)cc1OC the cytotoxicity was 51.6% (active). Cc1c(Cl)cccc1NC(=O)Cn1cccc1 showed a cytotoxicity of 3.2%. For COc1cccc(-c2nnc3sc(-c4ccco4)nn23)c1, the cytotoxicity was 58% (active). With CCOC(=O)C(C)Oc1cccc2c(=O)n(CC(=O)NCc3ccc4c(c3)OCO4)ccc12 (stereo not drawn) the cytotoxicity was 53% (active). For CCc1nnc(NC(=O)CSc2nc3c(cc2C#N)CCCC3)s1, the cytotoxicity was -1.1%. For CC1=C(C)C(=O)NC(Nc2nc(C)c3cc(C)cc(C)c3n2)N1 (stereo not drawn), the cytotoxicity was 86.5% (active).
